# Bioassay records: PubChem, National Center for Advancing Translational Sciences (NCATS)
# The list is not random: actives were taken first. Their share in the collection is about 21%.
# Pf growth 48h = inhibits P. falciparum growth in the first generation, 48 h. P. falciparum luciferase growth in erythrocytes, 48 h. Potency, µM (doses to about 28.7 µM), inactives show at the top dose activity change, negative = inhibition, hits mostly inhibitors. 5.9% of 310,000 active; also: potency is read from the fitted curve at half-maximal effect; % is scaled to controls: 0 for no effect and ±100 for the full control effect
#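 Firefly luciferase activity from engineered P. falciparum reports growth; inhibitors lower the luminescent signal. Cultures contained 2% hematocrit erythrocytes at 0.1% final parasitemia.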
# Shiga toxin inh = inhibitors of Shiga toxin in Vero cells; Vero cells, Shiga toxin protein synthesis inhibition reporter; inhibition, % at 38.7 µM; 9.2% of 290,000 active; AID 2315; in the data active = inhibition mostly above about 28%, no sharp cut-off; inactive = mostly below about 43%; also: 0% is about no effect
# Cycloheximide cs = counter-screen hit for Shiga toxin inhibitors, cycloheximide; max response, %; 12% of 300,000 active; cell reporter, cycloheximide protein synthesis inhibition counterscreen; in the data active = max response mostly above about 13%, no sharp cut-off; inactive = mostly below about 14%; also: read at 38.3 µM for the half of the compounds with a filed dose; 0% is about no effect
# Pf growth 96h = inhibits malaria parasite growth, 96 h; 6.9% of 320,000 active; P. falciparum luciferase reporter growth, 96 h; Potency, µM (series often up to 28.7 µM), for inactives: at the top dose activity change, negative = inhibition, most hits filed as inhibitors; also: potency is read from the fitted curve at half-maximal effect; % is scaled to controls: 0 for no effect and ±100 for the full control effect
#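 Readout is luminescence from an integrated firefly luciferase in P. falciparum. Red cells, 2% hematocrit and 0.05% parasitemia final, were cultured with compound through two parasite generations (96 hours) at 37 C, 5% CO2.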
# AMA1 RON2 block = AMA1-RON2 (P. falciparum) interaction inhibition. AlphaScreen AMA1-biotinylated RON2 peptide binding. Potency, µM (highest dose often 58.2 µM), inactives show at the top dose activity change, negative = inhibition, hits mostly inhibitors. 0.2% of 360,000 active;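 also: potency is read from the fitted curve at half-maximal effect; 0% = vehicle wells and -100% = peptide control; nearly all actives have a fitted effect of over 45% in size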
#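 AMA1 (3D7) with his tag at 25 nM final met compounds first, then biotinylated RON2 peptide at 25 nM; detection used donor plus acceptor beads, 10 µg/mL apiece, read by AlphaScreen after 30 min at room temperature.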
# HCV inh = inhibitors of hepatitis C virus infection | Huh7.5.1 HCVcc-Cre infection, luciferase reporter, 44 h | Potency, µM (doses to about 41.8 µM), without a hit: at the highest dose activity change, negative = inhibition, most hits filed as inhibitors | 3.4% of 340,000 active; also: potency is read from the fitted curve at half-maximal effect; % is scaled to controls: 0 for no effect and ±100 for the full control effect
#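 A cell-based infection assay in which seeded cells (1,000 per well) receive test compound after 4 h, are inoculated with HCVcc-Cre at approximately 0.5 moi, and are incubated 44 h before luminescence detection.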
# Numbers without * were called inactive; i = inactive; ? = inconclusive; / = no result shown; + = active, no number; [ ] = dose if it differs, or a comment. Unless noted, calls follow the shape of the dose curve; as a rule, active = well fitted curve in the direction sought with a large enough effect; inconclusive = small, poorly fitted or top-dose-only effect, or another doubt; inactive = no such curve, though single readings can be large; an effect the other way counts as inactive or inconclusive.
SMILES,Pf growth 48h,Shiga toxin inh,Cycloheximide cs,Pf growth 96h,AMA1 RON2 block,HCV inh
COCCN(CCOC)S(=O)(=O)c1ccc(C(=O)Nc2c(C)n(C)n(-c3ccccc3)c2=O)cc1,1.0%,-2.5,1.0,2.5%,-7.5%,7.1%
CCC(=O)Nc1cc(=O)[nH]c2nc(-c3ccc(Cl)cc3)nn12,0.262µM*,-3.8,7.5,?,6.8%,-4.3%
O=C(Nc1nc2c(s1)CCCC2)c1cccc(S(=O)(=O)N2CCCc3ccccc32)c1,9.28µM*,14.8,10.8,?,60.2%,?
N#Cc1ccc(C23CC4(C2)[C@H](CN(CC2CCCCC2)[C@@H]4c2ccccc2)C3c2ccc(C(F)(F)F)cc2)cc1 (some centres not stated),10.4µM*,-2.5,-0.7,?,/,/
CC(C)c1ccc(/C=N/Nc2ccc(C(=O)O)cc2)cc1,43.2%,9.1,2.3,-22.6%,-3.1%,9.5%
O=C(O)C1C2CCC(C2)C1C(=O)NCCc1ccccc1 (configuration not stated),18.6%,-0.6,-3.2,38.4%,-3.9%,3.0%
Cc1ccc(S(=O)(=O)NCCCCCCNS(=O)(=O)c2ccc(C)cc2)cc1,/,/,/,/,-1.4%,/
c1ccc(N2CCN(c3nc4cc5c(cc4s3)OCO5)CC2)cc1,239.1%,33.4*,52.5*,14.3%,1.2%,-26.0%
NC1=NC2C(N=C(Br)N2[C@@H]2O[C@H]3COP(=O)(O)O[C@@H]3[C@@H]2O)C(=O)N1 (some centres not stated),/,-5.8,7.9,/,/,/
C[C@H]1CN([C@@H](C)CO)C(=O)CCCn2cc(nn2)CO[C@@H]1CN(C)S(=O)(=O)c1ccc(Oc2ccccc2)cc1,/,/,/,/,-1.9%,/
C#CCOCCOCCOCCNc1nc(N2CCN(C(=O)CCCCCCCCCCNC(=O)[C@H](CO)n3cc(CCCSC)nn3)CC2)nc(N2CCN(C(=O)CCCCCCCCCCNC(=O)[C@H](CO)n3cc(CCCSC)nn3)CC2)n1,0.294µM*,/,/,0.104µM*,11.2%,10.2%
Cc1cc(Cl)ccc1OCc1nc(-c2ccc(O)cc2)n[nH]1,-3.6%,29.2,24.5,/,9.8%,-13.7%
CC(C)[C@H](NC(=O)[C@H](CCC(N)=O)NC(=O)CNC(=O)[C@@H]1CCCN1C(=O)[C@H](Cc1ccc(O)cc1)NC(=O)CN)C(=O)O,/,6.9,-3.1,/,/,/
CSc1ccc(CN2CCC(C)(Oc3cnc(Cl)c4ccccc34)C2)cc1 (configuration not stated),/,/,/,/,-25.6%,/
CC1(C)CCCC2=C1CC1C(=O)N(N)C(=O)C1C2 (configuration not stated),38.0%,-1.9,-1.3,-0.9%,7.4%,10.8%
OCCN1CCN(CC/C=C2/c3ccccc3Sc3ccc(Cl)cc32)CC1,10.4µM*,/,/,9.28µM*,?,11.2µM*
CN(C(=O)C1CCC(=O)N(CCCN2CCCC2=O)C1)C(C1CC1)C1CC1 (configuration not stated),9.3%,2.2,3.0,37.2%,-5.8%,0.9%
CCCN(C(=O)CCSc1ccc(F)cc1)c1c(N)n(Cc2ccccc2)c(=O)[nH]c1=O,11.7µM*,-8.0,1.0,4.65µM*,-1.1%,8.0%
O=C(Nc1cccc(O)c1)c1cc2nc(-c3ccccc3)cc(-c3ccccc3)n2n1,-25.3%,-15.9,-0.9,-9.2%,-6.3%,?
CN1CCN(c2ccc(NC(=O)c3cc4ccccc4o3)cc2)CC1,0.7%,57.4,33.4*,-1.9%,-7.6%,?
COc1ccc(OCC(=O)Nc2ccc(C)c(S(=O)(=O)N(C)C)c2)cc1,-9.7%,16.2,3.8,-21.4%,0.0%,?
Cc1ccc(NC(=O)COC(=O)C2CC2)c(Br)c1,-0.4%,61.5*,40.3*,35.5%,-9.9%,-5.6%
CCCCC(=O)Nc1ccccc1C(=O)OCC(=O)c1ccc2c(c1)OCCO2,49.3%,+,38.3*,32.9%,-12.2%,?
Cc1ccc(S(=O)(=O)N2CCC(NC(=O)OC(C)C)CC2)cc1,7.2%,-8.1,-2.4,-45.5%,12.7%,10.3%
COC(=O)c1sccc1NC(=O)c1cccc(OC)c1,/,12.4,0.7,48.0%,43.7%,?
SMILES,Pf growth 48h,Shiga toxin inh,Cycloheximide cs,Pf growth 96h,AMA1 RON2 block,HCV inh
Cc1ccc(OCCn2cccc2/C=C2/C(=O)NC(=O)N(Cc3ccco3)C2=O)cc1,35.9%,36.9*,21.7*,?,-2.0%,10.5%
Cc1ccc(Nc2ncnc3ccccc23)cc1,148.0%,118.9*,61.6*,2.7%,-2.9%,-24.9%
C/C(Cn1nnc2ccccc21)=N\NC(=O)c1cccc(Br)c1,12.6%,+,24.2*,?,72.2%,1.0%
COc1cc(/C=C2\SC(=O)N(CCN)C2=O)ccc1OS(=O)(=O)c1cc(C)ccc1C,-1.2%,-28.5,-12.6,-24.8%,5.1%,12.6µM*
Cc1ccc(C(=O)NCCc2ccccc2)cc1N1CCCC1=O,32.6%,26.2,13.0,?,1.0%,11.2%
O=C(Nc1ncc2c(n1)-c1ccccc1CC2)c1cccs1,?,63.7,27.8*,?,-0.4%,-11.5%
N=c1n(CC(=O)c2ccc([N+](=O)[O-])cc2)c2ccccc2n1Cc1ccc(Cl)cc1,?,9.6,-4.4,?,-9.3%,-8.2%
C/C(N)=C(/C#N)C(=O)CSc1nnc(Nc2ccccc2C)s1,57.9%,50.9*,45.6*,7.38µM*,-16.7%,?
Cn1c(CNC2CCCCC2)nc2ccccc21,4.5%,-3.4,9.8,?,34.2%,31.6%
Cc1ccccc1C(=O)N1CCN(S(=O)(=O)c2ccccc2)CC1,-1.0%,-3.7,-1.2,13.1µM*,3.4%,30.2%
N#Cc1nc(-c2ccc(F)cc2)oc1NCCCn1ccnc1,-16.8%,41.8*,39.2*,-29.4%,/,/
CCN1C(=S)SC(=O)C1=C1C=C(C)N(CCO)C(C)=C1,/,125.0*,70.6*,27.3%,0.8%,-15.9%
Cc1cc(-c2nnc3n2CCCCC3)c(C)n1-c1ccccc1,-24.5%,91.0*,12.1,?,11.7%,-4.4%
CC(=O)n1c(-c2ccccc2)c(-c2ccccc2)n(C)c1=O,/,/,/,/,-1.6%,-5.0%
NC(=O)c1ccccc1OCc1nnc(-c2ccccc2Br)o1,7.7%,64.8*,19.0,-5.9%,-1.5%,-26.3%
CC(C)(C)c1ccc(C(=O)Nc2cnccn2)cc1,182.3%,40.7*,27.5*,33.0%,-0.9%,7.5%
Cc1ccc(NC(=O)c2noc3c2CCCCC3)cc1C,340.2%,107.2*,42.7*,?,-3.5%,-7.2%
O=C1NC(=O)C2(CCCC2c2ccccc2)N1 (configuration not stated),/,/,/,/,-5.6%,4.7%
O=C(/C=C\NCC(=O)c1ccccc1)c1ccc(F)cc1,45.4%,28.4,28.3*,50.3%,-10.2%,16.6%
COc1ccc(NC(=S)Nc2ccc(OC)cc2OC)c(OC)c1,1.9%,-5.9,0.8,7.2%,11.4%,1.6%
CCNC(=O)c1ccc(NC(=O)CC2SC(N3CCCC3)=NC2=O)cc1 (configuration not stated),-10.0%,/,/,-14.2%,-3.2%,-1.6%
